Reference: ChEMBL document CHEMBL1961873, “Compounds: GSK PKIS; Assays: Nanosyn kinase panel” (2012)

How the values were obtained:
[1] = molecular target: Sphingosine kinase 1 (Homo sapiens) (UniProt Q9NYA1); settings: at 1 µM;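 also: mean SPHK1 inhibition value reported from the GSK PKIS kinase panel screen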
[2] = molecular target: T1, Sphingosine kinase 2 (Homo sapiens) (UniProt Q9NRA0); settings: at 0.1 µM
T1 sequence (whole entry): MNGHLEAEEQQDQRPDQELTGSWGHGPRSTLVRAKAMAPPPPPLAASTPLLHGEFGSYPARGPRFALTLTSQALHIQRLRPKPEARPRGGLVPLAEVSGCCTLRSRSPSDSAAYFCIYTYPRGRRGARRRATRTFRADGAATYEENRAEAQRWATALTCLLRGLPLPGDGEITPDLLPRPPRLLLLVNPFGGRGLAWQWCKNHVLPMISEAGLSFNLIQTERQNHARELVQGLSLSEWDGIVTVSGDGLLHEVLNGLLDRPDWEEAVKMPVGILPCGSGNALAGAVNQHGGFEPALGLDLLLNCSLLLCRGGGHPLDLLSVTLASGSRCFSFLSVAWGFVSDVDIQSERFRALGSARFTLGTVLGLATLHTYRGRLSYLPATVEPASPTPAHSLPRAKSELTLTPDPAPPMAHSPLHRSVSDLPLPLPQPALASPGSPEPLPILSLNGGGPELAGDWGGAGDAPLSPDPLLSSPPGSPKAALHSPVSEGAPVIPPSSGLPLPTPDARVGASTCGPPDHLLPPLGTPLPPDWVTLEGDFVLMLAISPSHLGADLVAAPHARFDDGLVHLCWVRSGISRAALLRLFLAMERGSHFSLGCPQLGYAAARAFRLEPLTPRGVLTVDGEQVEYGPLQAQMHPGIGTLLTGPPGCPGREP

[3] = molecular target: Casein kinase II subunit alpha (Homo sapiens) (UniProt P68400); settings: at 0.1 µM
Sequence of Casein kinase II subunit alpha (Homo sapiens) (P68400 whole entry, looked up): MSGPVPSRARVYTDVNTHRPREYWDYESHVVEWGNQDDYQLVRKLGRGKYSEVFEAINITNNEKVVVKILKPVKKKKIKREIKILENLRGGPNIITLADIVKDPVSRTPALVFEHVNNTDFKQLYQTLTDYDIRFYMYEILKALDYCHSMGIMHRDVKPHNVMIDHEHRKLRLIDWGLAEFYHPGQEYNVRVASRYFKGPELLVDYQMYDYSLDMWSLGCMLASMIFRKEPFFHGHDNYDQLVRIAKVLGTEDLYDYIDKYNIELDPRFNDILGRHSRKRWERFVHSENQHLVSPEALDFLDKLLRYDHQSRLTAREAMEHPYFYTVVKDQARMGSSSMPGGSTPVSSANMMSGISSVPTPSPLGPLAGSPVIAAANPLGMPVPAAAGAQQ

[4] = molecular target: Casein kinase II subunit alpha (Homo sapiens) (UniProt P68400); settings: at 1 µM
[5] = molecular target: T2, Inhibitor of nuclear factor kappa-B kinase subunit alpha (Homo sapiens) (UniProt O15111); settings: at 0.1 µM
T2 sequence (whole entry): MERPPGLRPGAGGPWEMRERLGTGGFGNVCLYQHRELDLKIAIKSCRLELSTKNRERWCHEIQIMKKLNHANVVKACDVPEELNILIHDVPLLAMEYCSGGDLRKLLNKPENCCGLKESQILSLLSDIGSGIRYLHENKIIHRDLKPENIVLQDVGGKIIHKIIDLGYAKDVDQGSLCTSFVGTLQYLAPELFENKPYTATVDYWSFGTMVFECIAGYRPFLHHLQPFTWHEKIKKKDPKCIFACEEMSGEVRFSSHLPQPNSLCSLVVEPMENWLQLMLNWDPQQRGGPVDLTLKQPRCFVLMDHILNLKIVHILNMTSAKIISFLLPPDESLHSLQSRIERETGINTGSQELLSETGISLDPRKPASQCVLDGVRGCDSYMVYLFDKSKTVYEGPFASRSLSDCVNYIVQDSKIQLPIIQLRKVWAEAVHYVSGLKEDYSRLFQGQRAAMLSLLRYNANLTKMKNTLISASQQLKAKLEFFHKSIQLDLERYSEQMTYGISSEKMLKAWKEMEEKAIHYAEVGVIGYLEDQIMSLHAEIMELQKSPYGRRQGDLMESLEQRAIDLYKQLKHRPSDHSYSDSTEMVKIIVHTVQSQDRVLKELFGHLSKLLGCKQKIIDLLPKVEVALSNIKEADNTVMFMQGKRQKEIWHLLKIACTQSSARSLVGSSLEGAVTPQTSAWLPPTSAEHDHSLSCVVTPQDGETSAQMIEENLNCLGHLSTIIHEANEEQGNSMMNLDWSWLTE

[6] = molecular target: T2, Inhibitor of nuclear factor kappa-B kinase subunit alpha (Homo sapiens); settings: at 1 µM
[7] = molecular target: T3, Inhibitor of nuclear factor kappa-B kinase subunit beta (Homo sapiens) (UniProt O14920); settings: at 0.1 µM
T3 sequence (whole entry): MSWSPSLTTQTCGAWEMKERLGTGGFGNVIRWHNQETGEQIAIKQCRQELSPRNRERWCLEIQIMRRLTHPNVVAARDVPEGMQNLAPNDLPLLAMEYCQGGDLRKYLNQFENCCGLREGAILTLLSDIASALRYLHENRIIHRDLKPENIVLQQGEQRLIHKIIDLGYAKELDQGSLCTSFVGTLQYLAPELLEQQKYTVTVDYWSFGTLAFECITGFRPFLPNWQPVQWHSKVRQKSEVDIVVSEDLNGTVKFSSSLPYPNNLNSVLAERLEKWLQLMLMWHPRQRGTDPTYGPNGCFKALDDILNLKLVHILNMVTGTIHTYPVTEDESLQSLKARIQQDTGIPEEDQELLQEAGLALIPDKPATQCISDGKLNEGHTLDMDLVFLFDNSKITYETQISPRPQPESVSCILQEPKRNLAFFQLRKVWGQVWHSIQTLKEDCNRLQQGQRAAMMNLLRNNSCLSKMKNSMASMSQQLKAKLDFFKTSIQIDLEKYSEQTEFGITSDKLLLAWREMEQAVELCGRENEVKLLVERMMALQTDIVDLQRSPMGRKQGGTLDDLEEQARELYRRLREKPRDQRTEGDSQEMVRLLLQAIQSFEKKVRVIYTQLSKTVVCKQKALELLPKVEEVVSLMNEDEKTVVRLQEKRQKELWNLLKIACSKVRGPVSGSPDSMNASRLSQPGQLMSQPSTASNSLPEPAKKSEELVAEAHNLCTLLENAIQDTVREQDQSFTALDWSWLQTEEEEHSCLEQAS

[8] = molecular target: T3, Inhibitor of nuclear factor kappa-B kinase subunit beta (Homo sapiens); settings: at 1 µM
[9] = molecular target: T4, Inhibitor of nuclear factor kappa-B kinase subunit epsilon (Homo sapiens) (UniProt Q14164); settings: at 0.1 µM
T4 sequence (whole entry): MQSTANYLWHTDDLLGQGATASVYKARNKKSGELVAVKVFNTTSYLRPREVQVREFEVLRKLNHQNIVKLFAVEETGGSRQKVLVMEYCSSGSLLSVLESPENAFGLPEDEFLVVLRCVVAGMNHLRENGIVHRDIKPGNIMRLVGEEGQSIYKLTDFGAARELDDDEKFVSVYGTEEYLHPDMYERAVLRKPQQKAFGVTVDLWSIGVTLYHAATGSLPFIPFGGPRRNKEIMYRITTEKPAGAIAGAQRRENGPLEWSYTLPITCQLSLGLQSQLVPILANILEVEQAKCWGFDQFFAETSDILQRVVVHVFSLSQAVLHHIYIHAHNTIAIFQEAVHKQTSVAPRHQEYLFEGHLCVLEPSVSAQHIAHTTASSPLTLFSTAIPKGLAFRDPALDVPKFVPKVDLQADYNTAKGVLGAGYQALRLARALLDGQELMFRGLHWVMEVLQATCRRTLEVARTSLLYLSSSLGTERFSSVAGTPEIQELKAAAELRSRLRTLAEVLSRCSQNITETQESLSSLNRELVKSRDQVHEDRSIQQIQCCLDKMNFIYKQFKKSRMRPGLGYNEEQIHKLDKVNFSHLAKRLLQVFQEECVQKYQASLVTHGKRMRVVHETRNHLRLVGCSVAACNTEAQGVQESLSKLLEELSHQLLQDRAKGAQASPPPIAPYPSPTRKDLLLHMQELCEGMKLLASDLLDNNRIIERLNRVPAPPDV

[10] = molecular target: T4, Inhibitor of nuclear factor kappa-B kinase subunit epsilon (Homo sapiens); settings: at 1 µM
[11] = molecular target: T5, Serine/threonine-protein kinase Nek1 (Homo sapiens) (UniProt Q96PY6); settings: at 0.1 µM
T5 sequence (whole entry): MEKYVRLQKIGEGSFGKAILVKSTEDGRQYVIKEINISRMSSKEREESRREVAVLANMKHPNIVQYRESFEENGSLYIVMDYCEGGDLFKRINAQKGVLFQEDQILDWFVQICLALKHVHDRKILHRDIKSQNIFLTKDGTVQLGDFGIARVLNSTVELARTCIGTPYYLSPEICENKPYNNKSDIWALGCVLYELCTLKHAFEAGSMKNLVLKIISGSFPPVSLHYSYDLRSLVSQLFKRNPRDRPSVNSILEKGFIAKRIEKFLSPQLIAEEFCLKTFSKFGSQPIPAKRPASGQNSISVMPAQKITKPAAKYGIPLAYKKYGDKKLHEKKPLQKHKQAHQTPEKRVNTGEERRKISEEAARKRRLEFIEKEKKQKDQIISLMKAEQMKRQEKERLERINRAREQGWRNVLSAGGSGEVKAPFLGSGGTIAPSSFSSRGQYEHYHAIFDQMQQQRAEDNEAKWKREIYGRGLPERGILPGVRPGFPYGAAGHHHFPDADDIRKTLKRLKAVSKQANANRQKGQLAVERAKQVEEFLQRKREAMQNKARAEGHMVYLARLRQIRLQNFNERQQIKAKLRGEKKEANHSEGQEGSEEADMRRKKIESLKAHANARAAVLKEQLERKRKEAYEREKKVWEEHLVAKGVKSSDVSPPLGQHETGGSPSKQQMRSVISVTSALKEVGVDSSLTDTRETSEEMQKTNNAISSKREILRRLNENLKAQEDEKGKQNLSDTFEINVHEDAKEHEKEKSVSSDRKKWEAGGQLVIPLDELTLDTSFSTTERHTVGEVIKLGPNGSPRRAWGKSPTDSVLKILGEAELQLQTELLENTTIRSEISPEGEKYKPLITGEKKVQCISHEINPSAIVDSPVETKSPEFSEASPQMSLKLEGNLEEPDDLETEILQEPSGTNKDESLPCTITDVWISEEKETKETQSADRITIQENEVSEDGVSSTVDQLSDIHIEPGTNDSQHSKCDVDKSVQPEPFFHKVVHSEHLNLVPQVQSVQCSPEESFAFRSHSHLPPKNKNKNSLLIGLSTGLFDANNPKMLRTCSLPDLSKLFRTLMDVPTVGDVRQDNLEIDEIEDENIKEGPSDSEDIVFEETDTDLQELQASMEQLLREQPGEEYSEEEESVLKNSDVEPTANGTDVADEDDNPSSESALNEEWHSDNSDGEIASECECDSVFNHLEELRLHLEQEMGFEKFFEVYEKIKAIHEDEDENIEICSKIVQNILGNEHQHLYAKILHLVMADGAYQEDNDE

[12] = molecular target: T5, Serine/threonine-protein kinase Nek1 (Homo sapiens); settings: at 1 µM
[13] = molecular target: T6, Serine/threonine-protein kinase Nek2 (Homo sapiens) (UniProt P51955); settings: at 0.1 µM
T6 sequence (whole entry): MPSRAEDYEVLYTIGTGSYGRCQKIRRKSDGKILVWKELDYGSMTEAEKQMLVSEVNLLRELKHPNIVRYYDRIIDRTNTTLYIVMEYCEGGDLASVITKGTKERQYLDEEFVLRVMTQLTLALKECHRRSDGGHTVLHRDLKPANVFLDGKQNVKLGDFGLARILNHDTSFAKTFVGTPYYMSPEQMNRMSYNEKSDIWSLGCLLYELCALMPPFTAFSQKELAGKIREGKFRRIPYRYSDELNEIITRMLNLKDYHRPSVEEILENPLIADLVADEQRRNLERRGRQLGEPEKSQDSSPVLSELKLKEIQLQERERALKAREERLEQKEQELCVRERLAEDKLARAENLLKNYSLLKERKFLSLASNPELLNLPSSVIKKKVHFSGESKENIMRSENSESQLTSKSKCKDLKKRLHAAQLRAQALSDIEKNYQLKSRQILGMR

[14] = molecular target: T6, Serine/threonine-protein kinase Nek2 (Homo sapiens); settings: at 1 µM
[15] = molecular target: Serine/threonine-protein kinase Nek6 (Homo sapiens) (UniProt Q9HC98); settings: at 0.1 µM
Sequence of Serine/threonine-protein kinase Nek6 (Homo sapiens) (Q9HC98 whole entry): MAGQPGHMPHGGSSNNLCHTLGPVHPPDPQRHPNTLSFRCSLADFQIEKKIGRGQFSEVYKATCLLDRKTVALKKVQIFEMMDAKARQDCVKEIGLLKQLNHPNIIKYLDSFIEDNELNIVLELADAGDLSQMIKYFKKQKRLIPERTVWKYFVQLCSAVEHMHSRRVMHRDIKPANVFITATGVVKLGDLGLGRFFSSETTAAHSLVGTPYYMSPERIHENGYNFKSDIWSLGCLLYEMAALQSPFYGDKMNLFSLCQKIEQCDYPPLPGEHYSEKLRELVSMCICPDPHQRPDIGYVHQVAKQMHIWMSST

[16] = molecular target: Serine/threonine-protein kinase Nek6 (Homo sapiens) (UniProt Q9HC98); settings: at 1 µM
[17] = molecular target: Serine/threonine-protein kinase Nek7 (Homo sapiens) (UniProt Q8TDX7); settings: at 0.1 µM
Sequence of Serine/threonine-protein kinase Nek7 (Homo sapiens) (Q8TDX7 whole entry, looked up): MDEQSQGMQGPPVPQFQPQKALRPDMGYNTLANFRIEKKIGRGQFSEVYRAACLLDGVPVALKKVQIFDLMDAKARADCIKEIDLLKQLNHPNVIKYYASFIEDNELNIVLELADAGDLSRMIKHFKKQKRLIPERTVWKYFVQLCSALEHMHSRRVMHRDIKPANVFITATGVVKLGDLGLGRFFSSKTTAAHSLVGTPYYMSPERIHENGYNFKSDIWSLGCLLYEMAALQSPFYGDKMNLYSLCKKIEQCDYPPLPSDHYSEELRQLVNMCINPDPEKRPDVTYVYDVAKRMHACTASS

[18] = molecular target: Serine/threonine-protein kinase Nek7 (Homo sapiens) (UniProt Q8TDX7); settings: at 1 µM
[19] = molecular target: T7, Serine/threonine-protein kinase Nek9 (Homo sapiens) (UniProt Q8TD19); settings: at 0.1 µM;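 also: reported value is the mean percent inhibition of NEK9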
T7 sequence (whole entry): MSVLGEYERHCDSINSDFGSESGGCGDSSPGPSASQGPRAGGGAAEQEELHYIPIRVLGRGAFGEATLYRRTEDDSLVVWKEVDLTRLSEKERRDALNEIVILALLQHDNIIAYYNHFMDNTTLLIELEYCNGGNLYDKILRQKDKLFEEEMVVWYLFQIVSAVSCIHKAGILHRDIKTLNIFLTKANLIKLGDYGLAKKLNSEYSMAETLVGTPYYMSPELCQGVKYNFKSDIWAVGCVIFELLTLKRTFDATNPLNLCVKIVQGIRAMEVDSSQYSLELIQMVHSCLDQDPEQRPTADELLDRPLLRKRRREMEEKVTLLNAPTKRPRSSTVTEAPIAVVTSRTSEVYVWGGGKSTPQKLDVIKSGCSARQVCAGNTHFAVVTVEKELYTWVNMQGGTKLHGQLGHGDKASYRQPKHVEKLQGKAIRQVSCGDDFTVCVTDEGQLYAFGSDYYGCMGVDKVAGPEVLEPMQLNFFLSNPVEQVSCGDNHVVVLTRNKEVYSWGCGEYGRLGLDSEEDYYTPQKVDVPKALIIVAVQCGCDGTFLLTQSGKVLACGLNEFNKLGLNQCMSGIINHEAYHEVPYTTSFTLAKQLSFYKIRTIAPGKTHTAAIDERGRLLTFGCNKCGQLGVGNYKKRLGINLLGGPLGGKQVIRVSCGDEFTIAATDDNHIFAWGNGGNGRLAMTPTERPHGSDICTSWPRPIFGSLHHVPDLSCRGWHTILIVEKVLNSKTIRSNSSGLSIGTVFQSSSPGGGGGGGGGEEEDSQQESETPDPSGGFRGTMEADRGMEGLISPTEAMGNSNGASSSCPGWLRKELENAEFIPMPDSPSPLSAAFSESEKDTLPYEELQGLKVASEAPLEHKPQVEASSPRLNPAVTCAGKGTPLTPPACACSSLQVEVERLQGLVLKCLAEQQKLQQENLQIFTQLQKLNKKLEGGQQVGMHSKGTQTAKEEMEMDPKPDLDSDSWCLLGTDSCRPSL

[20] = molecular target: T1, Sphingosine kinase 2 (Homo sapiens); settings: at 1 µM

Sequence of Sphingosine kinase 1 (Homo sapiens) (Q9NYA1 whole entry): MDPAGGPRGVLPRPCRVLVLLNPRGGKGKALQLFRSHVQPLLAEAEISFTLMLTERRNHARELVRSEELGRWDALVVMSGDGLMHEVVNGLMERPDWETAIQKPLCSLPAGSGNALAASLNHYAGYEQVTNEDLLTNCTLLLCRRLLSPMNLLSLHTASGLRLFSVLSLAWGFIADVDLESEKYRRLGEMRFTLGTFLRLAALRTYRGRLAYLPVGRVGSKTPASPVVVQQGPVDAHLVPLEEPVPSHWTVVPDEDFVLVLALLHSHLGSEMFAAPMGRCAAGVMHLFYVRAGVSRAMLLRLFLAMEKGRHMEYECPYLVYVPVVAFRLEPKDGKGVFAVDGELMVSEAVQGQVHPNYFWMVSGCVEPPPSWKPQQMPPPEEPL

SMILES	inhibition [1] [%]	inhibition [2] [%]	inhibition [3] [%]	inhibition [4] [%]	inhibition [5] [%]	inhibition [6] [%]	inhibition [7] [%]	inhibition [8] [%]	inhibition [9] [%]	inhibition [10] [%]	inhibition [11] [%]	inhibition [12] [%]	inhibition [13] [%]	inhibition [14] [%]	inhibition [15] [%]	inhibition [16] [%]	inhibition [17] [%]	inhibition [18] [%]	inhibition [19] [%]	inhibition [20] [%]
[O-][S+]1CCN(Cc2ccc(-c3ccc4ncnc(Nc5ccc(OCc6ccccc6)c(F)c5)c4c3)o2)CC1	-3.44	0.02	-1.48	1.56	1.7	1.1	4.51	-0.14	3.11	1.45	1.95	2.41	3.45	3.23	1.87	-0.69	2.33	2.07	5.9	–
CC1=C(C(=O)Nc2ccc3[nH]ncc3c2)C(c2ccc(Cl)c(Cl)c2)CC(=O)N1 (centres undefined)	-3.67	-0.3	2.1	3.35	5.09	2.52	3.16	0.15	0.83	-0.94	0.09	-0.51	1.92	1.44	-0.99	-2.51	2.34	3.79	7.85	-1.45
